# Reference: PubChem BioAssay
# What was measured:
# [1] = system: Human papillomavirus type 1a protein E7 (residues 44-93); experiment: small molecules binding HPV E7 44-93 – biochemical, small-molecule microarray, residues 44-93, 635 nm fluorescence, primary screen (AID 1108); details: fluorescence 635 nm, higher = more signal;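 also: E7 fragment applied at 1 µg/mL in TBST for 1 h at 4 C; score combines spot fluorescence with its signal to noise ratio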
# [2] = hepatitis C replication reporter changes, two-sided – Huh7 cells, luciferase reporter, HCV replication inhibitor project, primary screen (AID 1109); details: Huh7 HCV replicon luciferase reporter, 48 h; higher = more signal;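 also: huh7 hepatoma cells harbouring a luciferase neomycin HCV replicon reporter; luciferase luminescence as measure of HCV replicon replication; test concentration not given here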
# [3] = target: Left-right determination factor 2 (Homo sapiens) (UniProt O00292); experiment: small molecules binding LEFTY2 protein – biochemical, small-molecule microarray, 635 nm fluorescence scan, primary screen (AID 1110); details: higher = more signal
# [4] = target: Calmodulin-1 (Homo sapiens) (UniProt P0DP23); experiment: small molecules binding calmodulin-1 with EGTA – biochemical, small-molecule microarray, Cy5-labelled CALM1, profiling panel (AID 1111); details: Cy5-CALM1 binding fluorescence, higher = more signal;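 also: labelled calmodulin applied in Tris saline Tween buffer holding calcium plus EGTA and DTT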
# [5] = target: Calmodulin-1 (Homo sapiens) (UniProt P0DP23); experiment: small molecules binding Ca-loaded calmodulin-1 – biochemical, small-molecule microarray, Cy5-labelled CALM1, plus calcium, artefact control for SMM control-protein annotation, profiling panel (AID 1112); details: Cy5-CALM1 binding fluorescence, higher = more signal;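 also: score merges spot fluorescence with signal to noise from triplicate slides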
# [6] = probe aWnt5a binding to arrayed compounds – biochemical, biotinylated probe, 635/667 nm fluorescence, primary screen (AID 1113); details: small-molecule microarray, higher = more signal;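 also: score merges 667 nm fluorescence intensity with signal-to-noise per printed feature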
# [7] = probe aShh binding to arrayed compounds – biochemical, biotinylated probe, 635/667 nm fluorescence, primary screen (AID 1114); details: small-molecule microarray, higher = more signal;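 also: probe is biotin-labelled aShh protein from a stem cell growth factor screen; measures binding of labelled protein to compounds printed on the slide; score merges feature fluorescence at 667 nm with signal-to-noise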
# [8] = probe aNog binding to arrayed compounds – biochemical, biotinylated probe, 635/667 nm fluorescence, primary screen (AID 1115); details: small-molecule microarray, higher = more signal;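 also: probe is biotinylated aNog protein used at 0.15 µg/mL for 1 h at 4 C; z-score combines 667 nm fluorescence of each spot with its signal to noise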
# [9] = target: Torsin-1A-interacting protein 1 (Homo sapiens) (UniProt Q5JTV8); experiment: compound microarray binding of lysate hLAP1 – cell lysate, small-molecule microarray, COS7 lysate, 635/667 nm fluorescence, primary screen (AID 1116); details: 635 nm fluorescence, higher = more signal
# [10] = target: Alpha-bungarotoxin (Bungarus multicinctus) (UniProt P60615); experiment: compounds binding labelled alpha-BTX control protein – biochemical, small-molecule microarray, Alexa647 label, 635/667 nm fluorescence, artefact control for SMM control protein annotation, profiling panel (AID 1117); details: alpha-BTX-A647 binding fluorescence, higher = more signal
# Sequence of Alpha-bungarotoxin (Bungarus multicinctus) (P60615 whole entry, looked up): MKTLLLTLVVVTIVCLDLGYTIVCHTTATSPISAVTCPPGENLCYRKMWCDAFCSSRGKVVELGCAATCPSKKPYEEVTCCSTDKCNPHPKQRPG
# Sequence of Left-right determination factor 2 (Homo sapiens) (O00292 whole entry, looked up): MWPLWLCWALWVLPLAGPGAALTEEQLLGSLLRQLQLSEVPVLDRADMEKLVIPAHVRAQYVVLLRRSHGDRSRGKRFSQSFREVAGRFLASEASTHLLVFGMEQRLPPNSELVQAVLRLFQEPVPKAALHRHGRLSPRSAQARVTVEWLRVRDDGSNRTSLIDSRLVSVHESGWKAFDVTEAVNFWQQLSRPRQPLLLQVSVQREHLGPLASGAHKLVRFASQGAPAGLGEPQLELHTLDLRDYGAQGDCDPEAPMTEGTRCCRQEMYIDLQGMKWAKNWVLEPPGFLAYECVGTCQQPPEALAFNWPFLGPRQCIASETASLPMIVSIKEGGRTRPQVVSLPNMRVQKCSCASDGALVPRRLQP
# Sequence of Torsin-1A-interacting protein 1 (Homo sapiens) (Q5JTV8 whole entry, looked up): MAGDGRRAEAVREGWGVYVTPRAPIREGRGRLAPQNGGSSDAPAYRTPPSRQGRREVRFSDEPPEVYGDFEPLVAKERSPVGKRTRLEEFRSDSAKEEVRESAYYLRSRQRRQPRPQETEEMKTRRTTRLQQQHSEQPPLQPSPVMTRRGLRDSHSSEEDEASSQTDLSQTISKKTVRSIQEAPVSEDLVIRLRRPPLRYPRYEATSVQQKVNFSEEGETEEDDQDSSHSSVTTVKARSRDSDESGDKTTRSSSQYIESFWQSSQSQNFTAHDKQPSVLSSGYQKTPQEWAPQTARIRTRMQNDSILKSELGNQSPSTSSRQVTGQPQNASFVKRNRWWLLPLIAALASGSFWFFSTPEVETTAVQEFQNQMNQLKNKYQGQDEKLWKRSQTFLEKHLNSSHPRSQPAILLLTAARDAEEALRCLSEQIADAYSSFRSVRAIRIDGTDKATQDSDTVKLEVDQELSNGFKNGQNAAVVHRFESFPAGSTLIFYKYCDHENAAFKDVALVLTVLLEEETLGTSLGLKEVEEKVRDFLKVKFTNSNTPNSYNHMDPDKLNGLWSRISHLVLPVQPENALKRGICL
SMILES,composite z-score [1],z-score [2],composite z-score [3],composite z-score [4],composite z-score [5],composite z-score [6],composite z-score [7],composite z-score [8],composite z-score [9],composite z-score [10]
COCC(=C=CC[C@H](O)c1cccc(OCCO)c1)C[C@H](O)c1ccccn1,0.0462,-0.0093,-0.0587,-0.319,-0.621,0.0151,0.0952,0.167,1.68,1.26
CCCN1C(=O)[C@]2(Cc3ccccc3)N=C(c3ccc(OCCCO)cc3)O[C@@H]2c2ccccc21,1.06,-2.7,0.118,1.14,-0.422,0.027,-0.231,-0.646,0.42,1.33
Cc1ccc(S[C@]2(C(=O)NC(C)C)CC(=O)N(C3Cc4ccccc4C3)[C@@H]2c2ccc(CO)cc2I)cc1,-0.803,-2.19,-2.04,-0.625,-1.08,-0.596,-0.291,-1.12,-0.664,-0.365
CCOC(=O)C[C@H]1[C@H](OC(=O)c2ccc(-c3ccccc3)cc2)[C@@H](NC(=O)C2CCCCC2)c2cc(OCCCO)ccc2N1C(=O)c1ccccc1,0.959,-1.84,0.365,0.413,-0.0071,-0.0822,-0.123,-0.232,-0.241,0.0785
C=CCNC(=O)[C@@H]1[C@H]2C(=O)O[C@H](c3ccccc3)[C@H](c3ccccc3)N2[C@H](c2ccc(OCCO)cc2)[C@@]12C(=O)N(C(=O)OCCOC)c1ccc(C#CC3=CCCCC3)cc12,1.34,-1.68,0.509,1.66,0.283,-0.0051,0.13,-0.375,0.642,0.84
C=CC[C@H](OC(=O)Nc1ccc(OC)cc1)c1ccc(O)c2ccccc12,1.07,-3.63,0.848,0.107,-0.636,0.0511,0.0469,0.241,0.505,1.78
[N-]=[N+]=NCc1ccccc1C[C@@]1(C(=O)NCCN2CCOCC2)N=C(c2ccc(OCCCO)cc2)O[C@@H]1c1ccccc1N=[N+]=[N-],1.4,-3.07,-0.429,1.16,0.415,0.168,0.0141,0.78,0.948,1.89
COC(=O)[C@@]1(Cc2ccc(OC)cc2)[C@H]2c3cc(C(=O)N(C)C)n(Cc4ccccc4)c3C[C@H]2CN1C(=O)c1ccccc1,1.34,-1.66,-0.367,1.63,1.03,-0.0681,-0.12,-0.759,-0.681,0.187
O=c1cccc(-c2ccc(C(F)(F)F)cc2)o1,-1.57,0.587,-0.534,-0.271,0.238,-0.0685,0.163,-0.0446,-0.333,-0.364
COC(=O)[C@@]1(Cc2ccccc2)[C@H]2c3cc(C(=O)N4CCCC4)n(Cc4ccsc4Br)c3C[C@H]2CN1C(=O)c1ccccc1,1.45,-2.73,-0.505,1.6,1.17,0.332,-0.0789,1.99,0.545,1.23
C=CCNC(=O)[C@H]1[C@@H]2C(=O)O[C@@H](c3ccccc3)[C@@H](c3ccccc3)N2[C@@H](c2ccccc2OCCO)[C@]12C(=O)N(C(=O)OCCOC)c1ccc(C#CC3=CCCCC3)cc12,1.43,-3.34,0.68,1.63,0.49,0.125,0.0915,1.12,0.794,1.4
CCCCN1CC=CC23O[C@@H]4C=CCOC(=O)[C@@H]4[C@H]2C(=O)N(C(C)CO)[C@@H]3C1=O (stereo not given in full),-1.31,-0.748,-1.29,-0.397,0.5,-0.169,-0.209,0.26,-0.194,-0.714
CCOC(=CC(=O)OC)CC(O)c1cccc(Cl)c1 (stereo not given),1.11,-2.17,-0.796,-0.265,0.486,-0.0685,-0.156,-0.527,1.36,-0.259
COc1c(C)cc(-c2cc3c(c(Cc4ccccc4)n2)[Si](C(C)C)(C(C)C)OC3)cc1C,-0.0363,-0.637,0.265,0.0153,0.0467,-0.096,-0.123,-0.393,-0.0091,0.229
O=C1O[C@@H](c2ccccc2)[C@@H](c2ccccc2)N2[C@@H](c3ccccc3OCCO)[C@]3(C(=O)Nc4ccccc43)[C@@H](C(=O)NC[C@H](O)c3ccccc3)[C@H]12,0.705,-3.3,-0.555,1.08,0.845,-0.152,0.0557,-0.0161,1.35,-0.327
CCOC(=O)C[C@H]1[C@H](OC(=O)c2ccc(C(=O)c3ccccc3)cc2)[C@@H](NC(=O)c2ccc3ccccc3c2)c2cc(OCCCO)ccc2N1C(=O)c1ccccc1,0.974,-0.617,0.317,0.988,0.602,-0.0346,0.0684,0.612,0.602,1.04
C=C(CCCC)/C(=C/C[C@@H](OC(=O)c1ccncc1)c1cccc(OCCO)c1)c1cnc2ccccc2c1,1.3,-1.96,0.742,0.185,-0.472,0.0037,-0.0035,-0.103,1.49,2.58
Cc1ccc(S[C@]2(C(=O)NC(C)C)CC(=O)N(Cc3ccccc3C(F)(F)F)[C@@H]2c2ccc(CO)cc2I)cc1,0.187,-2.54,-0.796,-0.301,0.0016,-0.13,-0.0769,-0.0965,-0.0123,1.65
O=C1NC(=O)C2C1C=CC(C(O)c1c(F)cccc1Cl)N2Nc1ccccn1 (stereo not given),-0.465,-0.469,0.5,-1.19,-0.625,0.0108,-0.0274,-0.207,0.505,-0.358
CCOC(=O)C1=CC[C@@H](c2ccc([N+](=O)[O-])cc2)N(S(=O)(=O)c2ccc(C)cc2)[C@H]1c1ccccc1,1.4,-1.55,0.995,0.455,0.423,0.0324,-0.0769,0.506,0.378,0.962
C=C[C@H](COC(C)=O)NS(=O)(=O)c1ccc(Br)cc1,-0.292,0.55,0.0605,-0.173,-0.766,-0.0721,0.0121,-0.219,0.168,0.0669
CC[C@@H]1[C@H]2C3C(=O)N(CC)C(=O)C3CC(=O)[C@H]2[C@H](c2ccc(C)cc2)N1S(=O)(=O)c1ccc(C)cc1 (stereo not given in full),1.4,-2.17,0.174,1.01,0.715,-0.124,-0.0035,-0.115,-0.154,0.484
CC(C)CN1C(=O)[C@@]2(c3ccc([N+](=O)[O-])cc3)CC(=O)N(CC34CC5CC(CC(C5)C3)C4)[C@@H]2c2ccc(CO)cc21,-0.746,-1.07,-1.36,0.657,0.0047,-0.152,0.151,0.884,-1.09,0.578
O=C1O[C@@H](c2ccccc2)[C@@H](c2ccccc2)N2[C@@H](c3ccccc3OCCO)[C@]3(C(=O)Nc4ccc(C#CCCO)cc43)[C@@H](C(=O)N3CCN(c4ncccn4)CC3)[C@H]12,1.39,-1.71,-0.0407,1.15,0.27,-0.096,-0.16,-0.332,0.744,1.23
CCOC(=O)C[C@H]1[C@H](OC(=O)Cc2ccc3c(c2)OCO3)[C@@H](NC(=O)C2CCCCC2)c2cc(OCCCO)ccc2N1C(=O)c1ccc2ccccc2n1,1.33,-1.27,0.924,0.0105,-0.896,-0.1,-0.164,0.0862,0.746,0.663
CCOc1cc(C(O)C2C=CC3C(=O)N(C)C(=O)C3N2N2CCCCC2)ccc1O (stereo not given),0.0912,0.403,0.298,-0.0003,-0.393,0.0173,0.199,0.243,-0.283,0.676
C=CC[C@]1(C(=O)N(C)C)N=C(c2ccc(OCCCO)cc2)O[C@H]1c1ccccc1N=[N+]=[N-],1.4,-0.277,-0.406,2.27,0.116,0.0559,0.158,-0.0009,0.959,2.03
